# Measured values from PubChem BioAssay (EPA / NIEHS).
# Inconclusive results are not listed. Active and inactive are the calls of the source. Rule for the calls: active = hit-call score of the fitted dose curve at least 0.9, where 1 is the maximum; inconclusive = response in the unintended direction; inactive = score below 0.9.
# Assay: Tanguay_ZF_120hpf_SNOU_legacy: (Legacy) Oregon State University Tanguay Lab 120 Hour Post-fertilization zebrafish Assay for Snout Malformation (AID 2283637)
# Description: Tanguay_ZF_120hpf_legacy is a whole embryo, multiplexed endpoint assay using zebrafish larvae exposed for 120 hours post fertilization on a 96-well plate.Tanguay_ZF_120hpf_SNOU_legacy is one of one assay component(s) measured or calculated from the Tanguay_ZF_120hpf_legacy assay. It is designed to make measurements of zebrafish development as detected with brightfield microscopy of developing zebrafish embryos.Data from the assay component Tanguay_ZF_120hpf_SNOU_legacy was analyzed into 1 assay endpoints. This assay endpoint, Tanguay_ZF_120hpf_SNOU_legacy, was analyzed in the positive analysis fitting direction relative to DMSO as the negative control and baseline of activity. Using a type of morphology reporter, gain-of-signal activity can be used to understand changes in developmentals as they relate to the whole embryo. To generalize the intended target to other relatable targets, this assay endpoint is annotated to the zebrafish development intended target family, where the subfamily is embryonic snout morphogenesis.
# Zebrafish husbandry: Tropical 5D wild-type adult zebrafish were housed in at an approximate density of 1000 per 100 gallon tank at the Sinnhuber Aquatic Research Laboratory, Oregon State University, Corvallis, OR. Each tank was kept at standard laboratory conditions of 28C on a 14-h light/10-h dark photoperiod in fish water consisting of reverse osmosis water supplemented with a commercially available salt (Instant Ocean). Spawning funnels were placed into the tanks the night prior, and embryos were collected and staged. To increase bioavailability, the chorion was enzymatically removed using pronase (63.6mg/ml, >/= 3.5U/mg, Sigma-Aldrich: P5147) at 4 hours post fertilization (hpf) using a custom automated dechorionator.Chemical exposures: Six hpf dechorionated embryos were placed 1 embryo per well in a 96-well plate prefilled with 90 ul of EM using automated embryo placement systems (AEPS). Ten microliters of each row of dilution plate 2 was added to 2 exposure plates. The final DMSO concentration used was 0.64% (vol/vol). Thirty-two embryos were also exposed to 5uM trimethyltin chloride (positive control). Plates were sealed to prevent evaporation and foil covered to reduce light exposure and kept in a 28C incubator. Embryos were statically exposed until 120 hpf. At 24 hpf, embryos were assessed for photomotor response using a custom photomotor response analysis tool (PRAT) and for developmental toxicity endpoints (MO24: mortality at 24 hpf, DP: developmental progression, SM: spontaneous movement, and NC: notochord distortion). At 120 hpf, locomotor activity was measured using Viewpoint Zebralab and assessed for 18 endpoints. Zebrafish acquisition and analysis program (ZAAP), a custom program designed to inventory, acquire, and manage zebrafish data, was used to collect developmental endpoints as either present or absent (i.e., binary responses were recorded). If mortality occurred for an embryo (at either 24 or 120 hpf), the non-mortality endpoints were not measured.
Structure (SMILES),outcome,AC50
CCOS(=O)(=O)OCC,inactive,–
CCC1(c2ccccc2)C(=O)N=C(O)NC1=O (stereo not given),inactive,–
CCCCCCCc1ccc(O)cc1,inactive,–
CCCN(CCC)c1c([N+](=O)[O-])cc(C(C)C)cc1[N+](=O)[O-],inactive,–
[N-]=[N+]=[N-],inactive,–
Nc1cc2c3c(c1)C(c1ccccc1)=N[C@@H](NC(=O)c1cccnc1)C(=O)N3CC2,inactive,–
c1cc2c3c(cccc3c1)CC2,inactive,–
O=P1(N(CCCl)CCCl)NCCCO1 (stereo not given),inactive,–
c1nc[nH]n1,inactive,–
CC(Cl)(Cl)C(=O)O,inactive,–
Nc1ccc2ccccc2c1,–,33.9 µM (active)
CN(C)C(=O)Cl,inactive,–
CSC(C)(C)C=NO,inactive,–
O=C(O)C1C(C(=O)O)C2(Cl)C(Cl)=C(Cl)C1(Cl)C2(Cl)Cl (stereo not given),inactive,–
CCOC(=O)c1ccccc1C(=O)OCC,inactive,–
c1ccc2c(c1)Nc1ccccc1S2,inactive,–
O=[N+]([O-])c1ccccc1,inactive,–
COCCOCCO,inactive,–
CCCCN(CCCC)SN(C)C(=O)Oc1cccc2c1OC(C)(C)C2,inactive,–
Cc1ccc(N)cc1N,inactive,–

Structure (SMILES),outcome,AC50
Cc1ccc(O)cc1C,inactive,–
O=[N+]([O-])c1ccc(Cl)c(Cl)c1,inactive,–
O=C(O)C(Cl)Cl,inactive,–
OCC1CO1 (stereo not given),inactive,–
CC(C)(C)OOC(C)(C)C,inactive,–
Cc1ccc([N+](=O)[O-])cc1C,inactive,–
CC(Cc1ccc(OCC(=O)O)cc1)NCC(O)c1csc(C(F)(F)F)n1 (stereo not given),inactive,–
CCN(CC)c1ccccc1,inactive,–
CCCCN(CCCC)N=O,inactive,–
CCNc1nc(Cl)nc(NC(C)(C)C)n1,inactive,–
Nc1ccc(Cl)cc1,inactive,–
CCOP(=S)(Oc1ccc([N+](=O)[O-])cc1)c1ccccc1 (stereo not given),inactive,–
CC(C)(C)c1ccc(O)cc1,inactive,–
CCCCc1ccccc1,inactive,–
c1ccc(OP(Oc2ccccc2)Oc2ccccc2)cc1,inactive,–
Cc1cccc(N)c1,inactive,–
CCC(C)(C)c1ccc(O)cc1,–,52.7 µM (active)
O=P(Oc1ccccc1)(Oc1ccccc1)Oc1ccccc1,inactive,–
CCOP(=S)(OCC)SCSCC,inactive,–
CCOc1ccc(C(C)(C)COCc2cccc(Oc3ccccc3)c2)cc1,inactive,–
